Experimental data: PubChem BioAssay AID1159580 (chemical genetic matrix, 2015)
“And” between values parts separate entries of the source, which are not always exact repeats. Equal values may be shown once. Hit rate of the full screen: of about 5,500 compounds, about 2,000 (36%) were called active. Not shown: some 18% with an inconclusive outcome. Cut-off read from the data, not from the text of the source: active = normalized growth mostly below about 0.91 (no sharp cut-off); inconclusive = no clear call, values can overlap the other calls; inactive = mostly above about 0.92. Some of the results follow.

Test: chemical genetic growth profiling, strain panel (AID 1159580);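 note: tested at 20 µM; growth read once vehicle control cultures reached saturation at 30 °C; 1 = growth at the plate median or of vehicle wells; lower values mean less growth of the strain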
Conditions: S. cerevisiae deletion strains, growth OD

Measured: normalized growth

CC(CCC(=O)O)[C@H]1CCC2C3C[C@H](O)[C@@H]4C[C@H](O)CC[C@]4(C)C3CC[C@@]21C (stereo partly specified)
inactive: locus YAL021C, strain ccr4, stronger effect = lower value 0.977 | locus YAL026C, strain drs2, stronger effect = lower value 1.01 | locus YAL030W, strain snc1, stronger effect = lower value 0.984 | locus YBL061C, strain skt5, stronger effect = lower value 0.989 | locus YBR009C, strain hhf1, stronger effect = lower value 0.97 | locus YBR021W, strain FUR4, stronger effect = lower value 1.01 | locus YBR023C, strain chs3, stronger effect = lower value 0.982 | locus YBR171W, strain sec66, stronger effect = lower value 0.996 | locus YBR229C, strain ROT2, stronger effect = lower value 1.02 | locus YBR231C, strain swc5, stronger effect = lower value 1.01 | locus YBR279W, strain paf1, stronger effect = lower value 1 | locus YCL011C, strain gbp2, stronger effect = lower value 0.97 | locus YCL016C, strain dcc1, stronger effect = lower value 0.96 | locus YCL029C, strain bik1, stronger effect = lower value 1.04 | locus YCL069W, strain vba3, stronger effect = lower value 0.985 | locus YCR088W, strain abp1, stronger effect = lower value 0.993 | locus YDL005C, strain med2, stronger effect = lower value 0.973 | locus YDL035C, strain GPR1, stronger effect = lower value 1.04 | locus YDL040C, strain nat1, stronger effect = lower value 0.986 | locus YDL074C, strain BRE1, stronger effect = lower value 1.04 | locus YDL101C, strain DUN1, stronger effect = lower value 1.02 | locus YDL185W, strain tfp1, stronger effect = lower value 1.03 | locus YDL192W, strain arf1, stronger effect = lower value 1.04 | locus YDR001C, strain nth1, stronger effect = lower value 0.976 | locus YDR069C, strain doa4, stronger effect = lower value 0.983 | locus YDR101C, strain arx1, stronger effect = lower value 1.04 | locus YDR137W, strain rgp1, stronger effect = lower value 0.957 | locus YDR159W, strain sac3, stronger effect = lower value 1.05 | locus YDR162C, strain NBP2, stronger effect = lower value 1.01 | locus YDR195W, strain ref2 0.957 | locus YDR297W, strain sur2, stronger effect = lower value 0.988 | locus YDR318W, strain mcm21, stronger effect = lower value 1.02 | locus YDR334W, strain swr1, stronger effect = lower value 0.99 | locus YDR335W, strain msn5, stronger effect = lower value 0.979 | locus YDR388W, stronger effect = lower value 1.02 | locus YDR392W, strain spt3, stronger effect = lower value 0.88 | locus YDR502C, strain sam2, stronger effect = lower value 1.04 | locus YEL003W, strain gim4, stronger effect = lower value 1.01 | locus YEL037C, strain rad23, stronger effect = lower value 0.985 | locus YEL061C, strain CIN8 (second series), stronger effect = lower value 0.987 | locus YEL061C, strain CIN8, stronger effect = lower value 1.02 | locus YER015W, strain faa2, stronger effect = lower value 0.987 | locus YER016W, strain bim1, stronger effect = lower value 0.981 | locus YER110C, stronger effect = lower value 1.03 | locus YER111C, strain swi4, stronger effect = lower value 0.974 | locus YER155C, strain BEM2 (second series), stronger effect = lower value 1 | locus YER155C, strain BEM2, stronger effect = lower value 1.02 | locus YER167W, strain BCK2, stronger effect = lower value 1.04 | locus YFR010W, strain ubp6, stronger effect = lower value 1.01 | locus YGL078C, strain dbp3, stronger effect = lower value 1.02 | locus YGL086W, strain mad1, stronger effect = lower value 1.04 | locus YGL167C, strain pmr1, stronger effect = lower value 0.957 | locus YGL173C, strain kem1, stronger effect = lower value 1 | locus YGL227W, strain vid30, stronger effect = lower value 0.994 | locus YGL240W, strain doc1, stronger effect = lower value 1.02 | locus YGL248W, strain PDE1, stronger effect = lower value 1.02 | locus YGL253W, strain hxk2, stronger effect = lower value 1.02 | locus YGR135W, strain pre9, stronger effect = lower value 1.05 | locus YGR252W, strain gcn5, stronger effect = lower value 1 | locus YHR013C, strain ard1, stronger effect = lower value 0.935 | locus YHR027C, strain rpn1, stronger effect = lower value 0.965 | locus YHR030C, strain SLT2, stronger effect = lower value 1.02 and 1.06 | locus YHR079C, strain IRE1 (second series), stronger effect = lower value 1.02 | locus YHR079C, strain IRE1, stronger effect = lower value 1.04 | locus YHR094C, strain hxt1, stronger effect = lower value 1.02 | locus YHR129C, strain ARP1, stronger effect = lower value 1.03 | locus YHR142W, strain chs7, stronger effect = lower value 0.958 | locus YHR200W, strain rpn10, stronger effect = lower value 1.03 | locus YIL066C, strain RNR3, stronger effect = lower value 1 | locus YIL073C, strain SPO22, stronger effect = lower value 1.1 | locus YIL125W, strain kgd1, stronger effect = lower value 1.03 | locus YIR030C, strain dcg1, stronger effect = lower value 1.02 | locus YJL092W, strain hpr5, stronger effect = lower value 0.99 | locus YJL095W, strain BCK1 (second series), stronger effect = lower value 0.99 | locus YJL095W, strain BCK1, stronger effect = lower value 1.08 and 1.04 | locus YJL115W, strain asf1, stronger effect = lower value 0.977 | locus YJL129C, strain trk1, stronger effect = lower value 0.979 | locus YJL134W, strain LCB3, stronger effect = lower value 1.03 | locus YJL154C, strain vps35, stronger effect = lower value 0.987 | locus YJL164C, strain tpk1, stronger effect = lower value 0.95 | locus YJL166W, strain qcr8, stronger effect = lower value 1 | locus YJL168C, strain set2, stronger effect = lower value 1.03 | locus YJL187C, strain SWE1 (second series), stronger effect = lower value 1.06 | locus YJL187C, strain SWE1, stronger effect = lower value 0.993 | locus YJR043C, strain POL32, stronger effect = lower value 1.04 | locus YJR066W, strain TOR1, stronger effect = lower value 1 | locus YKL009W, strain mrt4, stronger effect = lower value 0.994 | locus YKL068W, stronger effect = lower value 1.01 | locus YKL085W, strain MDH1 (second series), stronger effect = lower value 1.02 | locus YKL085W, strain MDH1, stronger effect = lower value 1.02 | locus YKL160W, strain elf1, stronger effect = lower value 0.948 | locus YKL190W, strain CNB1, stronger effect = lower value 1.07 | locus YKR001C, strain vps1, stronger effect = lower value 1.06 | locus YKR026C, strain gcn3, stronger effect = lower value 0.996 | locus YKR091W, strain srl3, stronger effect = lower value 0.973 | locus YLL001W, strain dnm1, stronger effect = lower value 0.932 | locus YLL026W, stronger effect = lower value 0.986 | locus YLL041C, strain sdh2, stronger effect = lower value 0.984 | locus YLR027C, strain aat2, stronger effect = lower value 1 | locus YLR039C, strain RIC1, stronger effect = lower value 1.08 | locus YLR058C, strain SHM2, stronger effect = lower value 1.02 | locus YLR102C, strain apc9, stronger effect = lower value 1.03 | locus YLR113W, strain HOG1, stronger effect = lower value 1.02 | locus YLR221C, strain rsa3, stronger effect = lower value 1.03 | locus YLR258W, strain gsy2, stronger effect = lower value 0.962 | locus YLR262C, strain YPT6 (second series), stronger effect = lower value 0.984 | locus YLR262C, strain YPT6, stronger effect = lower value 1.17 | locus YLR268W, strain sec22, stronger effect = lower value 1.06 | locus YLR320W, strain mms22, stronger effect = lower value 1.02 | locus YLR330W, strain CHS5, stronger effect = lower value 1.06 | locus YLR342W, strain FKS1 (second series), stronger effect = lower value 1.04 | locus YLR342W, strain FKS1, stronger effect = lower value 0.989 | locus YLR357W, strain rsc2, stronger effect = lower value 1 | locus YLR370C, strain arc18, stronger effect = lower value 0.981 | locus YLR371W, strain rom2, stronger effect = lower value 1.03 | locus YLR384C, strain iki3, stronger effect = lower value 0.964 | locus YLR418C, strain cdc73, stronger effect = lower value 1.05 | locus YML016C, strain PPZ1, stronger effect = lower value 1.02 | locus YML032C, strain rad52, stronger effect = lower value 1.01 | locus YML120C, strain ndi1, stronger effect = lower value 0.96 | locus YML124C, strain tub3, stronger effect = lower value 1.02 | locus YMR058W, strain fet3, stronger effect = lower value 0.997 | locus YMR078C, strain ctf18, stronger effect = lower value 1.03 | locus YMR125W, strain sto1, stronger effect = lower value 0.978 | locus YMR129W, stronger effect = lower value 1.02 | locus YMR205C, strain PFK2, stronger effect = lower value 0.993 | locus YMR223W, strain ubp8, stronger effect = lower value 1.03 | locus YMR231W, strain pep5, stronger effect = lower value 0.993 | locus YMR263W, strain SAP30, stronger effect = lower value 1.04 | locus YMR307W, strain GAS1, stronger effect = lower value 1.1 | locus YNL067W, strain RPL9B, stronger effect = lower value 1.09 | locus YNL071W, strain lat1, stronger effect = lower value 0.991 | locus YNL183C, strain NPR1, stronger effect = lower value 0.999 | locus YNL209W, strain ssb2, stronger effect = lower value 0.978 | locus YNL233W, strain BNI4, stronger effect = lower value 1.08 | locus YNL248C, strain rpa49, stronger effect = lower value 1.03 | locus YNL250W, strain rad50, stronger effect = lower value 1.03 | locus YNL271C, strain bni1, stronger effect = lower value 1.02 | locus YNL298W, strain CLA4, stronger effect = lower value 1 | locus YNL307C, strain MCK1, stronger effect = lower value 1.03 | locus YNL322C, strain KRE1 (second series), stronger effect = lower value 0.982 | locus YNR049C, strain mso1, stronger effect = lower value 0.989 | locus YNR052C, strain pop2, stronger effect = lower value 1.02 | locus YOL012C, strain htz1 0.914 | locus YOL147C, strain pex11, stronger effect = lower value 1.03 | locus YOR001W, strain rrp6, stronger effect = lower value 1.02 | locus YOR061W, strain CKA2, stronger effect = lower value 1.02 | locus YOR069W, strain VPS5, stronger effect = lower value 1.02 | locus YOR070C, strain gyp1, stronger effect = lower value 1.01 | locus YOR080W, strain dia2, stronger effect = lower value 0.995 | locus YOR083W, strain WHI5, stronger effect = lower value 0.948 | locus YOR106W, strain vam3, stronger effect = lower value 0.909 | locus YOR136W, strain idh2, stronger effect = lower value 1.04 | locus YOR144C, strain elg1, stronger effect = lower value 1.02 | locus YOR184W, strain ser1, stronger effect = lower value 1.04 | locus YOR231W, strain MKK1, stronger effect = lower value 1.07 | locus YOR265W, strain rbl2, stronger effect = lower value 0.983 | locus YOR270C, strain vph1, stronger effect = lower value 0.982 | locus YOR290C, strain snf2, stronger effect = lower value 0.927 | locus YOR316C, strain cot1, stronger effect = lower value 1.02 | locus YPL051W, strain arl3, stronger effect = lower value 0.954 | locus YPL055C, strain LGE1, stronger effect = lower value 1.06 | locus YPL078C, strain atp4, stronger effect = lower value 0.936 | locus YPL106C, strain sse1, stronger effect = lower value 0.978 | locus YPL240C, strain hsp82, stronger effect = lower value 0.991 | locus YPL256C, strain CLN2, stronger effect = lower value 1.04 | locus YPR119W, strain clb2, stronger effect = lower value 1.02 | locus YPR141C, strain kar3, stronger effect = lower value 1.03 | locus YPR163C, strain tif3, stronger effect = lower value 1.03 | locus YPR167C, strain met16, stronger effect = lower value 1.02 | strain wtn01, stronger effect = lower value 1.05
